Assay results reported in PubChem BioAssay (Tox21).
Records with an inconclusive call do not appear. The source made the active and inactive calls. Unless noted, the call rests on the fitted dose curve; in most records, active means well fitted curve in the direction sought with a large enough effect in the repeat runs; inconclusive means weak or mixed curves; inactive means no such curve, though single readings can be large; an effect the other way counts as inactive or inconclusive.

Assays:
[1] = qHTS assay to identify small molecule agonists of the peroxisome proliferator-activated receptor delta (PPARd) signaling pathway - cell viability counter screen (AID 743211); further: nearly all actives have a fitted effect of over 55% in size
How it was run: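 Tox21 library compounds, delivered in DMSO, were incubated 17 h with PPARd-bla HEK293H cells; cytotoxicity was taken from CellTiter-Glo luminescence read 30 min after reagent addition.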

[2] = qHTS assay to identify small molecule antagonists of the peroxisome proliferator-activated receptor delta (PPARd) signaling pathway - cell viability counter screen (AID 743213); further: nearly all actives have a fitted effect of over 50% in size
How it was run: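 In this counter screen, HEK293H cells carrying a UAS-beta-lactamase reporter are co-treated with test compounds and 300 nM L165041 (final) for 17 h at 37 C; cell viability is quantified by CellTiter-Glo luminescence.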

[3] = qHTS assay to identify small molecule agonists of the farnesoid-X-receptor (FXR) signaling pathway - cell viability counter screen (AID 743218); further: nearly all actives have a fitted effect of over 45% in size
How it was run: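 FXR-UAS-bla HEK 293T cells, plated 5 h at 37 C, were exposed to compounds for 16 h at 37 C. CellTiter-Glo was then added to the same wells as the bla readout; luminescence read after 30 min at room temperature.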

[4] = qHTS assay to identify small molecule antagonists of the farnesoid-X-receptor (FXR) signaling pathway - cell viability counter screen (AID 743221; active means well fitted cell-killing curve with a large enough effect in the repeat runs, not every such curve was filed as active; further: nearly all actives have a fitted effect of over 50% in size)
How it was run: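 Cytotoxicity is taken from ATP luminescence (CellTiter-Glo, 30 min, room temperature) in FXR-bla HEK 293T cells previously incubated 16 h at 37 C with compound and chenodeoxycholic acid at 50 uM final.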

[5] = molecular target: Vitamin D3 receptor (Homo sapiens) (UniProt P11473); test: qHTS assay to identify small molecule antagonists of the vitamin D receptor (VDR) signaling pathway (AID 743223; active means well fitted inhibition curve with a large enough effect in the signal ratio in the repeat runs, not every such curve was filed as active; the % refers to the signal ratio)
How it was run: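 Quantitative HTS in VDR-bla reporter cells stimulated with 1alpha,25-dihydroxyvitamin D3, 3 nM final. Compound exposure 16 h, 37C, 5% CO2. Read-out: beta-lactamase FRET substrate fluorescence, 2 h RT.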

[6] = qHTS assay to identify small molecule agonists of the vitamin D receptor (VDR) signaling pathway - cell viability counter screen (AID 743224); further: series mostly up to about 63 µM; nearly all actives have a fitted effect of over 50% in size
How it was run: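 VDR-bla cells were preincubated 4 h at 37C/5% CO2, then exposed to compounds for 16 h. After the 2 h room-temperature bla FRET read, CellTiter-Glo was added to the same wells and luminescence read after 30 min.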

[7] = qHTS assay to identify small molecule antagonists of the vitamin D receptor (VDR) signaling pathway - cell viability counter screen (AID 743225); further: nearly all actives have a fitted effect of over 50% in size
How it was run: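 Same-well multiplex: following 16 h treatment of HEK 293T cells carrying a UAS-driven beta-lactamase reporter with compound and agonist (3 nM final), and a 2 h FRET substrate step, CellTiter-Glo was added and luminescence read after 30 min.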

[8] = qHTS assay to identify small molecule agonists of the NFkB signaling pathway (AID 1159509; active means well fitted curve in the direction sought with a large enough effect in the signal ratio in the repeat runs, not every such curve was filed as active; the % refers to the signal ratio; further: series mostly up to about 61 µM)
How it was run: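 ME-180 NFkB-bla, 2,000 cells/well, overnight plating; cpd pinned in DMSO, 5 h 37 C; B/G FRET substrate 1.5 h RT; ex 405, em 460/530 nm.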

[9] = qHTS assay to identify small molecule agonists of the NFkB signaling pathway - cell viability counter screen (AID 1159515; calls by dose curve; further: series mostly up to about 61 µM; nearly all actives have a fitted effect of over 55% in size)
How it was run: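 NFkB-bla ME-180 cells, 2,000/well, were plated overnight at 37 C, 5% CO2, then exposed to compounds in DMSO for 5 hr. After the bla FRET read, CellTiter-Glo was added to the same wells; luminescence was read after 30 min at room temperature.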

[10] = qHTS assay to identify small molecule agonists of the endoplasmic reticulum stress response signaling pathway (AID 1159516; active means well fitted activation curve with a large enough effect in the signal ratio in the repeat runs, not every such curve was filed as active; the % refers to the signal ratio)
How it was run: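 CellSensor ESRE-bla HeLa cells, carrying a beta-lactamase reporter driven by the ER stress response element, were plated overnight and exposed to compounds for 5 hr at 37 C. Reporter activity was read as FRET substrate fluorescence after 2 hr at room temperature.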

[11] = qHTS assay to identify small molecule agonists of the endoplasmic reticulum stress response signaling pathway - cell viability counter screen (AID 1159517; calls by dose curve)
How it was run: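 CellTiter-Glo was added to wells already read for beta-lactamase FRET, and luminescence was recorded 30 min later. Cells: ESRE-bla HeLa, 1,500 per well, compound exposure 5 hr at 37 C.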

[12] = qHTS assay to identify small molecule antagonists of the retinoid-related orphan receptor gamma (ROR-gamma) signaling pathway - cell viability counter screen (AID 1159520); further: nearly all actives have a fitted effect of over 50% in size
How it was run: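 Tet-on ROR gamma CHO cells (1,000/well) were plated 4 hr, given compounds in DMSO for 2 hr at 37 C, then induced with 1 uM final doxycycline for 16 hr. Viability was read as ATP by CellTiter-Glo luminescence after 30 min.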

[13] = molecular target: Nuclear receptor ROR-gamma (Homo sapiens) (UniProt P51449); test: qHTS assay to identify small molecule antagonists of the retinoid-related orphan receptor gamma (ROR-gamma) signaling pathway (AID 1159521)
How it was run: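 Inducible-expression reporter assay: doxycycline (1 uM final) switched on RORγ in CHO cells bearing a ROR response element-luciferase construct, with test compounds present from 2 h beforehand. Decreased luminescence after 16 h defined antagonist activity.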

[14] = qHTS assay to identify small molecule agonists of the AP-1 signaling pathway - cell viability counter screen (AID 1159525; calls by dose curve; further: nearly all actives have a fitted effect of over 55% in size)
How it was run: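 ME-180 AP-1-bla, 2500 cells/well, Opti-MEM + 0.5% dialyzed FBS; overnight 37 °C; cpd 15-pt titration, 5 h 37 °C; CellTiter-Glo 30 min RT; luminescence read; normalised to TOAB and DMSO controls.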

[15] = qHTS assay to identify small molecule agonists of the AP-1 signaling pathway (AID 1159526; calls by dose curve)
[16] = molecular target: Peroxisome proliferator-activated receptor delta (Homo sapiens) (UniProt Q03181); test: qHTS assay to identify small molecule agonists of the peroxisome proliferator-activated receptor delta (PPARd) signaling pathway (AID 743212; calls by dose curve)
How it was run: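 A PPARd-bla HEK293H line with beta-lactamase under an Upstream Activator Sequence is treated with compounds at 37 C. Substrate loading for 2 h at room temperature precedes the fluorescence measurement.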

[17] = molecular target: Peroxisome proliferator-activated receptor delta (Homo sapiens) (UniProt Q03181); test: qHTS assay to identify small molecule antagonists of the peroxisome proliferator-activated receptor delta (PPARd) signaling pathway (AID 743215; active means well fitted inhibition curve with a large enough effect in the signal ratio in the repeat runs, not every such curve was filed as active; the % refers to the signal ratio;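 further: cells stimulated with agonist L165041 at 300 nM final during compound exposure; series mostly up to about 62 µM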)
How it was run: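 PPARd UAS-bla HEK293H cells were pre-incubated 5 h at 37 C, then given test compounds in DMSO plus agonist L165041 (300 nM final). After 17 h at 37 C, beta-lactamase FRET substrate was added; fluorescence read after 2 h at room temperature.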

[18] = molecular target: Vitamin D3 receptor (Homo sapiens) (UniProt P11473); test: qHTS assay to identify small molecule agonists of the vitamin D receptor (VDR) signaling pathway (AID 743222; calls by dose curve)
How it was run: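 VDR-bla cells were plated 4 h at 37C/5% CO2, then exposed to compounds in DMSO for 16 h. After LiveBLAzer B/G FRET substrate addition and 2 h at room temperature, beta-lactamase reporter fluorescence was read.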

[19] = molecular target: Bile acid receptor (Homo sapiens) (UniProt Q96RI1); test: qHTS assay to identify small molecule antagonists of the farnesoid-X-receptor (FXR) signaling pathway (AID 743217; active means well fitted inhibition curve with a large enough effect in the signal ratio in the repeat runs, not every such curve was filed as active; the % refers to the signal ratio)
How it was run: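 FXR-UAS-bla HEK 293T cells pre-incubated 5 h at 37 °C, then exposed to compounds with chenodeoxycholic acid (50 uM final) for 16 h at 37 °C. Beta-lactamase reporter read by LiveBLAzer B/G FRET substrate fluorescence after 2 h at room temperature.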

[20] = molecular target: Bile acid receptor (Homo sapiens) (UniProt Q96RI1); test: qHTS assay to identify small molecule agonists of the farnesoid-X-receptor (FXR) signaling pathway (AID 743220; active means well fitted activation curve with a large enough effect in the signal ratio in the repeat runs, not every such curve was filed as active; the % refers to the signal ratio)
How it was run: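 Beta-lactamase reporter under UAS control in GeneBLAzer FXR HEK 293T cells (5000/well) measured with LiveBLAzer FRET substrate after 2 h at room temperature. Compound exposure lasted 16 h at 37C.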

Measured: Potency

Chain of Vitamin D3 receptor (Homo sapiens) (P11473 whole entry, looked up): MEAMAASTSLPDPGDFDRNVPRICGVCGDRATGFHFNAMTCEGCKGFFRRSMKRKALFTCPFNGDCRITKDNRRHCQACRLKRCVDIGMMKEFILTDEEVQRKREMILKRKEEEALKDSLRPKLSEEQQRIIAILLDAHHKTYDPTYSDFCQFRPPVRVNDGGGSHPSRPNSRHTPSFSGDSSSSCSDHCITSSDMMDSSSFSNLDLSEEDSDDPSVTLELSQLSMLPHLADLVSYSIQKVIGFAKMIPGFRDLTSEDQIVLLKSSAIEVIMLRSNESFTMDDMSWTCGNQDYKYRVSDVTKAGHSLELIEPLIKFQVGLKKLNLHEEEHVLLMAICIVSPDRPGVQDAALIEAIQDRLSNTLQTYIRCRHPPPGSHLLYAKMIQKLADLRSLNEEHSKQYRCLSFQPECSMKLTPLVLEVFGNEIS
Chain of Peroxisome proliferator-activated receptor delta (Homo sapiens) (Q03181 whole entry, looked up): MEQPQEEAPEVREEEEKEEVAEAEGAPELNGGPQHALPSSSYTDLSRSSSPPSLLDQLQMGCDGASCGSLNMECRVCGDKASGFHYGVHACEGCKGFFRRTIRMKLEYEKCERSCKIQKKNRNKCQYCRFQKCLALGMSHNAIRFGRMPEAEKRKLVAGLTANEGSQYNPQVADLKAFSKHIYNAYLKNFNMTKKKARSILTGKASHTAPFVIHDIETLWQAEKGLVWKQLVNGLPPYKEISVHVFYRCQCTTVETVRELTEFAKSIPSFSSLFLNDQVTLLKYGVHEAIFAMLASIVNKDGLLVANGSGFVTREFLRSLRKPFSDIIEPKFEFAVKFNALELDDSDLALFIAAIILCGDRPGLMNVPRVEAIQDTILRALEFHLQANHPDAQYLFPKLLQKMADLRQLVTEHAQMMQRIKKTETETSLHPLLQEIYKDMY
Chain of Bile acid receptor (Homo sapiens) (Q96RI1 whole entry, looked up): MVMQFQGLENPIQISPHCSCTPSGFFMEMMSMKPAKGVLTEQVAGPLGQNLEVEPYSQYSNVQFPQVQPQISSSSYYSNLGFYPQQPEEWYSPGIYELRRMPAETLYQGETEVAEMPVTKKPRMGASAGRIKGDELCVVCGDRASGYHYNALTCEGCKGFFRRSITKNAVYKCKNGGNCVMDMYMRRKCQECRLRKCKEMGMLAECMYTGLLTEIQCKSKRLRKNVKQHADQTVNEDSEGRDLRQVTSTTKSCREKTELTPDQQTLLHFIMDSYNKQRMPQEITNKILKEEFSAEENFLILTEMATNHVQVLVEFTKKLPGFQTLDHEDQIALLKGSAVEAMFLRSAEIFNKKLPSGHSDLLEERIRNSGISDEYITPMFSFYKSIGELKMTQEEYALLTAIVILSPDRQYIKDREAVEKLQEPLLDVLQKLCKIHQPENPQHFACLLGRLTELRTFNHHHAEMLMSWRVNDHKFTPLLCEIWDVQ

CC(C)c1ccc2oc3nc(N)c(C(=O)O)cc3c(=O)c2c1
not listed: [16] | [17] | [18] | [19] | [20]
inactive: all other assays above

CCCCCCCCN(C)CCCCCCCC
not listed: [1] | [19] | [20]
inactive: all other assays above

CCCCN(CCO)CCO
not listed: [3] | [7] | [16] | [17] | [19] | [20]
inactive: all other assays above

CCOC(=O)Cn1c(=O)sc2cccc(Cl)c21
not listed: [1]
inactive: all other assays above

CCC(=O)c1cccc(Cl)c1
not listed: [1] | [6] | [19] | [20]
inactive: all other assays above

COC[C@H](c1ccc(C(F)(F)F)cc1)N1CCN(C2(C)CCN(C(=O)c3c(C)ncnc3C)CC2)C[C@H]1C
not listed: [1] | [3] | [5] | [19] | [20]
inactive: all other assays above

O=C(CCOCCOCCOCCOCCC(=O)Nc1c(I)cc(I)c(C(=O)O)c1I)Nc1c(I)cc(I)c(C(=O)O)c1I
not listed: [16] | [17] | [19] | [20]
inactive: all other assays above

CC/C=C\CCCCO
not listed: [16] | [17] | [19] | [20]
inactive: all other assays above

NC(=O)CCCCC1CCSS1 (stereo unspecified)
not listed: [1] | [3] | [17]
inactive: all other assays above

CCCCCCOC(=O)CC(CC(=O)OCCCCCC)(OC(=O)CCC)C(=O)OCCCCCC
not listed: [1] | [5] | [6] | [7] | [17] | [19] | [20]
inactive: all other assays above

COc1cc(C(=O)N2CCOCC2)cc(OC)c1OC
not listed: [16] | [17] | [19] | [20]
inactive: all other assays above

CC1=CC(C)C(C=O)C(C)C1 (stereo unspecified)
not listed: [4] | [16] | [17]
inactive: all other assays above

C=C(C)C(=O)NCCCN(C)C
not listed: [1] | [7] | [17] | [19] | [20]
inactive: all other assays above

CC(CCO)CCCC(C)(C)O (stereo unspecified)
not listed: [16] | [17] | [19]
inactive: all other assays above

CC(C)(O)Cc1ccccc1
not listed: [1] | [3] | [5] | [7] | [19] | [20]
inactive: all other assays above

OCC(CO)(CO)COCC(CO)(CO)CO
not listed: [3] | [16] | [17]
inactive: all other assays above

O=C(O)c1ccc[n+]([O-])c1
not listed: [1] | [7] | [19] | [20]
inactive: all other assays above

CC1=CCC2C(C1)C2(C)C (stereo unspecified)
not listed: [1] | [5] | [17]
inactive: all other assays above

O=C1CC2(CCCC2)CC(=O)N1
not listed: [1]
inactive: all other assays above

C(=C(c1ccccc1)c1ccccc1)c1ccccc1
not listed: [1] | [6] | [17]
inactive: all other assays above

CCC(C(=O)NC(N)=O)c1ccccc1 (stereo unspecified)
not listed: [5] | [7] | [14] | [17] | [18]
inactive: all other assays above

CC(=O)CCc1ccc(O)cc1
not listed: [5] | [14] | [19] | [20]
inactive: all other assays above

C=CCn1c(=O)n([C@@H]2O[C@H](CO)[C@@H](O)[C@H]2O)c2nc(N)[nH]c(=O)c21
not listed: [1] | [5] | [6] | [16] | [17] | [18]
inactive: all other assays above

CCCCC1CCCCC(=O)O1 (stereo unspecified)
not listed: [14] | [16] | [19] | [20]
inactive: all other assays above

CCOC(=O)[C@H](CCc1ccccc1)N[C@@H](C)C(=O)N1CCC[C@H]1C(=O)O
not listed: [1] | [2] | [3] | [5] | [20]
inactive: all other assays above

CCCC(C)C(=O)O (stereo unspecified)
not listed: [1] | [2] | [17]
inactive: all other assays above

C=C(C)C(=O)OCCC(C)OC(=O)C(=C)C (stereo unspecified)
not listed: [1] | [3] | [14] | [19] | [20]
inactive: all other assays above
